# uPA surface inh: inhibitors of cell surface uPA generation. cell surface uPA generation assay, qHTS. Potency, µM (titrated, usually from 38.3 µM), inactives show at the highest dose activity change, negative = inhibition, usual class: inhibitors. hit rate 0.31% among 330,000; active = well fitted inhibition curve with a large enough effect; inconclusive = small, poorly fitted or top-dose-only effect; inactive = no such curve, though single readings can be large or run the other way; tested in mouse RAW 264.7 cells; also: % is scaled to controls: 0 for no effect and ±100 for the full control effect; nearly all actives have a fitted effect of over 55% in size
# Abeta rescue: compounds reversing amyloid beta toxicity in yeast | yeast expressing A-beta42, growth rescue, OD600, 48 h; response scale: 0% DMSO, 100% iron-clioquinol control | Potency, µM (highest dose often 46.1 µM), most hits filed as activators | hit rate 0.063% among 410,000; also: nearly all actives have a fitted effect of over 55% in size
#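 Yeast growth medium received pinned compounds, then yeast cells expressing toxic A-beta were added; plates incubated at 30 C for 48 hr. Growth read as absorbance at 600 nm, normalized to DMSO and equimolar FeCl3 plus clioquinol controls.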
# aSyn yeast inh: alpha-synuclein toxicity inhibition in yeast | Yeast expressing alpha-synuclein, growth rescue, BacTiter-Glo, 24 h | Potency, µM (highest dose often 46.1 µM), for the others: at the top dose growth rescue (activation), actives largely listed as activators | hit rate 0.14% among 370,000 | AID 652106; also: % of control where 0% means no effect; nearly all actives have a fitted effect of over 65% in size
#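 Rescue of yeast growth: cells expressing toxic alpha-synuclein, induced in galactose at OD600 0.02, incubated with compound 24 h at 30 C. ATP luminescence quantified growth; inhibitors of toxicity appear as activators.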
# BCR signal inh: blocks chronic active B-cell receptor signaling. Potency, µM (doses to about 46.1 µM), for the others: top-dose activity change, negative = inhibition, actives largely listed as inhibitors. ABC-DLBCL IkBa-CBG/CBR reporter, luminescence ratio, 4 h. hit rate 0.05% among 340,000. AID 493014; active = well fitted inhibition curve with a large enough effect in the signal ratio, with a control signal flat, not every such curve was filed as active; inconclusive = small, poorly fitted or top-dose-only effect, or effect the other way, or a change in a side signal; the % refers to the signal ratio;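 also: plate controls were basal doxycycline-induced cells for no effect and cells given 10 µM MG132 for full effect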
#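 Compounds up to 46 uM were incubated four hours with TMD8 cells whose green CBG68 luciferase is fused to IkappaBalpha; red CBR luminescence normalised the signal, and concentration-effect curves were fitted to fusion, red and ratio data.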
# FUS yeast rescue: FUS proteinopathy suppression in yeast; Potency, µM (doses to about 76.6 µM), hits mostly activators; hit rate 0.24% among 390,000; S. cerevisiae FUS-expressing, growth rescue, OD600, 24 h;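 also: plate controls were DMSO vehicle for no effect and reference control for full effect; nearly all actives have a fitted effect of over 55% in size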
#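 Compound concentration series was pinned onto galactose-induced FUS-expressing yeast seeded at OD 0.005. Plates sat 24hr at 30C; absorbance at 600 nm gave growth. DMSO served as background control.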
# TDP-43 yeast inh: rescues yeast growth from TDP-43 toxicity; TDP-43 expressing yeast growth rescue, BacTiter-Glo, 24 h; AID 652104; hit rate 1.8% among 410,000; Potency, µM (top dose mostly 46.1 µM), for the others: at the top dose growth rescue (activation), hits mostly activators; also: % of control where 0% means no effect; nearly all actives have a fitted effect of over 50% in size
#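 In this qHTS, compounds that restore growth of yeast expressing TDP-43 appear as activators. Cells (OD600=0.02, galactose medium, raffinose-pregrown) are incubated with compound 24 hr at 30 deg C and growth is quantified by BacTiter-Glo.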
# The depositor's hits bear a star; i = inactive; ? = inconclusive; / = no result shown. In the library only some 2.3% were active in any assay of this set; here they are far more common. Unless noted, calls follow the shape of the dose curve; as a rule, active = well fitted curve in the direction sought with a large enough effect; inconclusive = small, poorly fitted or top-dose-only effect, or another doubt; inactive = no such curve, though single readings can be large; an effect the other way counts as inactive or inconclusive. Potency is read from the fitted curve at half-maximal effect.
SMILES,uPA surface inh,Abeta rescue,aSyn yeast inh,BCR signal inh,FUS yeast rescue,TDP-43 yeast inh
CCOc1ccc(C2=Nn3c(CC)nnc3SC2)cc1,?,i,2.2%,-2.0%,i,17.8µM*
CCOc1ccccc1NC(=O)C(OC(=O)c1cnc(C)cn1)c1ccccc1 (stereo unspecified),/,?,11.7%,/,i,17.8µM*
COc1ccc(N(CC(=O)Nc2ccc(OC)cc2OC)S(=O)(=O)c2ccccc2)cc1,-4.8%,i,11.3%,?,i,0.0%
CC(=O)Nc1ccc(NCN2C(=O)C3C4CCC(C4)C3C2=O)cc1 (stereo unspecified),-1.1%,i,3.7%,-2.3%,i,25.1µM*
CC(C)[C@@H]1Cc2[nH][nH]c(=O)c2[C@H](c2ccc(F)cc2)O1,/,i,-9.5%,/,i,11.2µM*
COc1cc(O)c(C(CC(=O)N2CCCC2)c2ccc3c(c2)OCO3)c(OC)c1 (stereo unspecified),14.7%,i,7.5%,-2.9%,i,-3.2%
O=C1OC(Sc2ccccc2)(c2ccccc2)c2ccccc21 (stereo unspecified),-7.3%,i,14.1%,/,i,11.2µM*
C=CCC[C@@H](Cc1ccc(F)cc1)C(=O)OC[C@@H](Cc1c[nH]c2ccccc12)NC(=O)[C@@H](CC=C)CC(=O)N[C@H](CO)Cc1ccccc1,6.2%,i,3.1%,?,25.1µM*,9.1%
O=C(N/N=C/c1c[nH]c2ccc(Br)cc12)c1ccn(Cc2ccc(Cl)cc2Cl)n1,-0.8%,i,1.5%,17.7%,28.2µM*,20.1%
O=C(c1ccc2c(c1)OCCO2)N(Cc1cccnc1)c1nc2c(Cl)cccc2s1,/,i,/,/,i,22.4µM*
CN(C1=C(N2CCOCC2)C(=O)c2ccccc2C1=O)c1ccccc1,-21.0%,i,-32.8%,8.0%,/,11.2µM*
Cc1cc(C)c([N+](=O)[O-])cc1-c1ccc(/C=N/c2c(-c3ccco3)nc3ccccn23)o1,5.6%,i,4.1%,-0.6%,i,14.1µM*
CC(C)COc1cccc(C(=O)N2CCN(C(=O)c3ccco3)CC2)c1,-1.2%,i,2.9%,-0.2%,i,?
CCc1ccc2oc(-c3ccc(NC(C)=O)cc3)nc2c1,5.2%,i,-31.2%,?,i,3.55µM*
Cc1nc(-c2cccnc2)sc1C(=O)Nc1ccc(C(F)(F)F)cc1,3.0%,i,-3.6%,-2.9%,i,11.2µM*
N#Cc1ncc(Cc2ccccc2)nc1C#N,?,i,12.4%,?,i,14.1µM*
COc1ccccc1OCC(=O)Nc1ccccc1C(=O)NCc1ccco1,1.8%,i,0.6%,?,i,2.9%
COc1ccc(OCC(=O)Nc2ccc(S(=O)(=O)Nc3nc(C)cc(C)n3)cc2)cc1,-2.2%,i,-5.3%,1.0%,i,0.0%
C=CCN(C(=O)COc1ccccc1)c1nnc(-c2ccncc2)s1,8.9%,i,5.7%,1.0%,i,21.2%
Cc1cccc(CSc2cccc3cccnc23)c1,-11.5%,i,1.6%,?,i,17.8µM*
C[C@H](NC(=O)c1nc[nH]c1C(=O)N[C@@H](Cc1ccccc1)C(=O)OC(C)(C)C)c1ccccc1,?,i,7.9%,-5.8%,?,16.0%
O=C(c1ccc(Br)o1)N1N=C(c2ccc(Cl)cc2)CC1c1ccco1 (stereo unspecified),-7.7%,i,12.2%,?,i,3.4%
CCN(CC)C(=O)c1ccc2c(=O)n(Cc3cccc(Br)c3)c(=S)[nH]c2c1,0.5%,i,-2.9%,-3.7%,i,11.4%
O=C(CSc1ncccn1)NCc1ccc(F)cc1,/,i,-0.8%,4.5%,i,15.8µM*
CC1CCN(c2c([N+](=O)[O-])nn(-c3ccc4c(c3)OCCO4)[n+]2[O-])CC1,-0.4%,i,15.5%,?,?,12.6µM*
SMILES,uPA surface inh,Abeta rescue,aSyn yeast inh,BCR signal inh,FUS yeast rescue,TDP-43 yeast inh
CCOc1ccccc1N(C)C(=O)C1CCCN(c2ncnc3c2nc2n3CCCCC2)C1 (stereo unspecified),/,i,/,/,i,12.3%
COc1cc(C(=O)NCC2CCCO2)cc(Br)c1OCc1ccccc1 (stereo unspecified),-0.5%,i,2.6%,7.9%,i,14.1µM*
Cc1cccc(NC(=O)c2cnc3sccn3c2=O)c1,10µM*,i,-3.4%,?,i,14.4%
Nc1c(-c2nc(-c3ccc(F)cc3)cs2)c2ccccn2c1C(=O)c1ccc2c(c1)OCO2,/,i,/,/,i,11.1%
O=C(NNC(=O)c1ccc2c(c1)OCO2)NC1CCCCC1,6.5%,i,-9.2%,-8.6%,/,-11.4%
CC(=O)c1sc(Nc2ccc(Oc3ccccc3)cc2)nc1C,/,i,-6.0%,/,i,35.5µM*
COc1ccc(NC(=O)C(c2cc3c(cc2[N+](=O)[O-])OCO3)N(C)C)cc1 (stereo unspecified),7.1%,i,1.1%,0.7%,i,0.4%
Cc1cc(C)n2nc(-c3cnn(C)c3C(F)(F)F)cc2n1,-5.3%,i,3.3%,-23.0%,i,12.6µM*
O=C1CC(c2ccc(Br)cc2)c2c(ccc3ccccc23)N1 (stereo unspecified),/,i,/,/,i,35.5µM*
CCCCc1cc(=O)oc2cc(C)cc(OC(C)C(=O)NCC3CCC(C(=O)O)CC3)c12 (stereo unspecified),0.3%,i,-5.9%,?,i,2.0%
CC(C)(C)N=C1NN=C(c2ccc(S(=O)(=O)N3CCCCC3)cc2)CS1,-5.5%,i,-1.4%,12.9%,?,-2.9%
CCc1ccc(-c2nc(CN3CCC(C(=O)NCc4ccc(F)cc4)CC3)c(C)o2)cc1,1.6%,i,/,?,i,2µM*
CCOc1ccc(S(=O)(=O)Nc2nc3ccccc3nc2N2CCN(C)CC2)cc1,-4.7%,i,0.2%,7.7%,i,11.9%
COc1ccc2cc(C(=O)NCc3ccc4c(c3)CCN4C(=O)c3ccc(C)cc3)[nH]c2c1,/,i,/,-1.3%,i,4.8%
O=C(NC1CCCCC1)c1ccc(-c2ccccc2F)o1,-12.8%,i,0.8%,?,/,12.6µM*
CCN1CCN(Cc2ccc(NC(=O)c3cc(NC(=O)N4CCNC4=O)cc(OC)c3)cc2C(F)(F)F)CC1,-9.3%,i,2.6%,?,i,12.8%
O=C(Nc1cccc(-c2csc(Nc3cccc(C(F)(F)F)c3)n2)c1)c1ccccc1,?,i,-23.3%,?,i,17.8µM*
CCOC(=O)c1[nH]ncc1CN1CCCC(C(=O)c2cccc3ccccc23)C1 (stereo unspecified),10.5%,i,-0.2%,-10.7%,i,?
CC1=NNC(=O)/C1=C\c1cn(-c2ccccc2)nc1-c1ccc(F)cc1,-10.5%,i,-70.5%,?,?,11.2µM*
CCCC1CCC(c2ccc(/C(N)=N/O)cc2)CC1 (stereo unspecified),-9.9%,i,-8.1%,?,i,3.55µM*
Cc1ccccc1NCc1ccc([N+](=O)[O-])s1,-4.7%,i,12.3%,-1.2%,i,11.2µM*
O=C(O)c1ccc(-n2c(-c3cc(C4CC4)[nH]n3)n[nH]c2=S)cc1,3.2%,i,-0.1%,-17.1%,i,-4.9%
CCOc1ccccc1-c1nc(-c2ccncc2)no1,1.9%,i,10.1%,/,i,17.8µM*

# High-throughput results as filed in PubChem BioAssay.
